According to article PMC7862700, “An all-to-all approach to the identification of sequence-specific readers for epigenetic DNA modifications on cytosine”:

Columns and labels:
Test in all cases: DAPPL (digital affinity profiling via proximity ligation, sequencing); 10 mM Tris-HCl pH 7.5, 50 mM NaCl, 1 mM DTT, 4% glycerol, room temperature, 30 min; GST-TFs on glutathione beads, 16-mer random dsDNA library, 0.1% formaldehyde crosslink after washing; high values mean tight binding
FEV = target: T1, FEV (Homo sapiens, UniProt Q99581 1-238); conditions: protein: recombinant; tags: N-terminal GST; dsDNA, one strand shown
T1 sequence: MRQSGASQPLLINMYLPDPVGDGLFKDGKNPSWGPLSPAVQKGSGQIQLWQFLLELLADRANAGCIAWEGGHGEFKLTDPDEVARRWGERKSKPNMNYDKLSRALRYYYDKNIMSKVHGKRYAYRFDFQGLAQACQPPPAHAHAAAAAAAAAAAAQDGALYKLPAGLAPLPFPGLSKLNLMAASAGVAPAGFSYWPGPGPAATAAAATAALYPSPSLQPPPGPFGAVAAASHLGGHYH
Method in brief: (§1)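 The binding signal reported is, for every hexamer, its read frequency for a factor over its read frequency for the tag-only sample. Reads came from pools of yeast-expressed, GST-fused human transcription factors on glutathione beads, barcoded with DNA and mixed with that sample, which were incubated with 200 nmole of a random double-stranded 16-mer DNA library in Tris/NaCl/DTT/glycerol buffer at room temperature for 30 min. After washing, the pools were crosslinked with 0.1% formaldehyde, proximity-ligated with BsaI/T4 ligase for 1 h at 37 °C, PCR-amplified and sequenced on an Illumina NextSeq500.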

ETV5 = ETV5 (Homo sapiens, UniProt P41161 1-510); conditions: protein: recombinant; tags: N-terminal GST; dsDNA, one strand shown
ETV5, sequence (P41161 whole entry): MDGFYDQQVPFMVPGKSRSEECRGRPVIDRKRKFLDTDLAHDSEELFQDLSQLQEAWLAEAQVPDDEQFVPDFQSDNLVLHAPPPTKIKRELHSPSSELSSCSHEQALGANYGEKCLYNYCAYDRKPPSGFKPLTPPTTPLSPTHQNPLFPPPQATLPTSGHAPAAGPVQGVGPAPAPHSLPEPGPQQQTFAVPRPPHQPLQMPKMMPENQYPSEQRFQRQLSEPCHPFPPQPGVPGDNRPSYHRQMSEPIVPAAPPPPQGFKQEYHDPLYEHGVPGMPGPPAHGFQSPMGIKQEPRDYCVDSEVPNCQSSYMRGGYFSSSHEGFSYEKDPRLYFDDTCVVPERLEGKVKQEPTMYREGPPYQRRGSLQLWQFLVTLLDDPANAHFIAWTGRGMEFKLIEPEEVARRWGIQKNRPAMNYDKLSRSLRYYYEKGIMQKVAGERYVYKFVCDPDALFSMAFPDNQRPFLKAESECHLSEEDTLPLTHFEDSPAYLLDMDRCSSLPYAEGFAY
Method in brief: as §1

HSF1 = HSF1 (Homo sapiens, UniProt Q00613 1-529); conditions: protein: recombinant; tags: N-terminal GST; chain copies: 3; dsDNA, one strand shown
HSF1, sequence (Q00613 whole entry): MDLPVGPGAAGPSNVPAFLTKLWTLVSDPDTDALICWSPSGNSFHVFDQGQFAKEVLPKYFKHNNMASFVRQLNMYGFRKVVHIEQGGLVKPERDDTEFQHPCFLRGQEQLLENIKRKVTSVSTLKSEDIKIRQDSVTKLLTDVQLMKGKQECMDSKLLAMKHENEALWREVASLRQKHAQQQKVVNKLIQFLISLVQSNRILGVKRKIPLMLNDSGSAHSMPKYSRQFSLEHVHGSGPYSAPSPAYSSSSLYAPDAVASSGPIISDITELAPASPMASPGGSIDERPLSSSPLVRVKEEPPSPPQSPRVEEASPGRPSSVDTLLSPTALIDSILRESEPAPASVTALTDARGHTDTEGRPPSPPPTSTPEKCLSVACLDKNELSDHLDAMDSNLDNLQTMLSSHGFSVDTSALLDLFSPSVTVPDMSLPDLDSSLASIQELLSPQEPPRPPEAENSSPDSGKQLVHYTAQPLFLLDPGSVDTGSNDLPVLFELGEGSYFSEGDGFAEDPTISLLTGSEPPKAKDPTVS
Method in brief: as §1

SPIC = target: T2, SPIC (Homo sapiens, UniProt Q8N5J4 1-248); conditions: protein: recombinant; tags: N-terminal GST; dsDNA, one strand shown
T2 sequence: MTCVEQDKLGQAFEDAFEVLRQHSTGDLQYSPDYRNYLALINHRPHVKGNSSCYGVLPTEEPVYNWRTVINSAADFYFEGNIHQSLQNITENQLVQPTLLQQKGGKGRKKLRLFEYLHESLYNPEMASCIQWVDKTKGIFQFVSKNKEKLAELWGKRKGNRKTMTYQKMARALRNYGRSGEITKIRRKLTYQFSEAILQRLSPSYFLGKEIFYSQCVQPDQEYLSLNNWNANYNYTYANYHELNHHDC
Method in brief: as §1

ELF4 = ELF4 (Homo sapiens, UniProt Q99607 1-663); conditions: protein: recombinant; tags: N-terminal GST; dsDNA, one strand shown
ELF4, sequence (Q99607 whole entry): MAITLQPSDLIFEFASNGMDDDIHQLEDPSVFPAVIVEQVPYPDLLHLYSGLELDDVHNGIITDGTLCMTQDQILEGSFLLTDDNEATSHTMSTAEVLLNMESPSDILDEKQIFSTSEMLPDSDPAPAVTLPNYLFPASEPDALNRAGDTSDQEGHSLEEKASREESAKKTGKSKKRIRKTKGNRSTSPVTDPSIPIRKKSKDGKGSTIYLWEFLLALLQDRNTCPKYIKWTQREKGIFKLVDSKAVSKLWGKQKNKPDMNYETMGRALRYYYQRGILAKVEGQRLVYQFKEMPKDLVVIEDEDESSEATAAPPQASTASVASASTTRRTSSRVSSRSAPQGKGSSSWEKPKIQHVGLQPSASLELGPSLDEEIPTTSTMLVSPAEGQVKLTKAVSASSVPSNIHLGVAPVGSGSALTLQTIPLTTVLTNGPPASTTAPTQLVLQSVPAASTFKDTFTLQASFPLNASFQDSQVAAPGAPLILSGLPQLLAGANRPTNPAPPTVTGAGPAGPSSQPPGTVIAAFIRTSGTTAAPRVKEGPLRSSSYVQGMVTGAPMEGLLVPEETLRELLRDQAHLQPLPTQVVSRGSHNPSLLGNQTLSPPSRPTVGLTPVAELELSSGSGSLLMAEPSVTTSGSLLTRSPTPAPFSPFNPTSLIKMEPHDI
Method in brief: as §1

ELK4 = target: T3, ELK4 (Homo sapiens, UniProt P28324-2 1-405); conditions: protein: recombinant; tags: N-terminal GST; dsDNA, one strand shown
T3 sequence: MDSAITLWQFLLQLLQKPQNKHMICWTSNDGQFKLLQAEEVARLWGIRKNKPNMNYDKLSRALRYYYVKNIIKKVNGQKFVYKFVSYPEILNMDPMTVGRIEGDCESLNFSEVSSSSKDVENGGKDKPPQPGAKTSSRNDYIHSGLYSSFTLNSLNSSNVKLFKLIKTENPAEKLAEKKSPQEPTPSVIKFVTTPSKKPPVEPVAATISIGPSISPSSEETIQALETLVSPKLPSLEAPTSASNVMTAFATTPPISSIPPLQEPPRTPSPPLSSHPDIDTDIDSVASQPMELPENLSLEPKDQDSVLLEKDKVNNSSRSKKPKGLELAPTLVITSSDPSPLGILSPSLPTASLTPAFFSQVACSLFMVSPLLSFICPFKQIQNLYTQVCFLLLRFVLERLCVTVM
Method in brief: as §1

ETV2 = target: T4, ETV2 (Homo sapiens, UniProt O00321 1-342); conditions: protein: recombinant; tags: N-terminal GST; dsDNA, one strand shown
T4 sequence: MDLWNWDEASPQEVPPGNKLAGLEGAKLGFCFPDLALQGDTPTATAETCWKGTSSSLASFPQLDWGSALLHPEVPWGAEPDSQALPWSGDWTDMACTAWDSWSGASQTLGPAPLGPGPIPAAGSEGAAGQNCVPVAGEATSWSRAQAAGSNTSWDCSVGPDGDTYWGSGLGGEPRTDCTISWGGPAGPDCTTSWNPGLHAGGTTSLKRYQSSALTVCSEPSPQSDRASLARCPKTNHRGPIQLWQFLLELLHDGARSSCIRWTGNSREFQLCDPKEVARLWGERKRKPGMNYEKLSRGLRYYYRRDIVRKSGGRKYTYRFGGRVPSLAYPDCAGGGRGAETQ
Method in brief: as §1

ELF3 = target: T5, ELF3 (Homo sapiens, UniProt P78545 1-371); conditions: protein: recombinant; tags: N-terminal GST; dsDNA, one strand shown
T5 sequence: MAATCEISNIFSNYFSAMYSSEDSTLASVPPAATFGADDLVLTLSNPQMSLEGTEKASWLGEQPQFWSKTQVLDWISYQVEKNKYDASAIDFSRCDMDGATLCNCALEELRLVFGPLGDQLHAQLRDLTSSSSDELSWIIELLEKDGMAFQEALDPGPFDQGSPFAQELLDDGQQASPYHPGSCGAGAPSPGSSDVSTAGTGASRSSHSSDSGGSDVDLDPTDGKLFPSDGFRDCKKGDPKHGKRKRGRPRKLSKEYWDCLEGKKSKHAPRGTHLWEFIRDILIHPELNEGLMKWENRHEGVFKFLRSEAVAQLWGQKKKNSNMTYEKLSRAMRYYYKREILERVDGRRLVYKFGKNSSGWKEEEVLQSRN
Method in brief: as §1

CRX = CRX (Homo sapiens, UniProt O43186 1-299); conditions: protein: recombinant; tags: N-terminal GST; dsDNA, one strand shown
CRX, sequence (O43186 whole entry): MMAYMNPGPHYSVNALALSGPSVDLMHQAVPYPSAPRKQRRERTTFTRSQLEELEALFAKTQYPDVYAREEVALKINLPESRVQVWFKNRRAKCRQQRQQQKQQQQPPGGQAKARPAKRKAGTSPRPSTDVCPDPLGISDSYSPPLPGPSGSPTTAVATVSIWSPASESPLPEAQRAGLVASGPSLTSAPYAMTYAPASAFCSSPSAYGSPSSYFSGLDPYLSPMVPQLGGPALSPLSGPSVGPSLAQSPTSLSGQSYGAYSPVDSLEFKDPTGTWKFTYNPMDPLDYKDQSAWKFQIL
Method in brief: as §1

ETV1 = ETV1 (Homo sapiens, UniProt P50549 1-477); conditions: protein: recombinant; tags: N-terminal GST; dsDNA, one strand shown
ETV1, sequence (P50549 whole entry): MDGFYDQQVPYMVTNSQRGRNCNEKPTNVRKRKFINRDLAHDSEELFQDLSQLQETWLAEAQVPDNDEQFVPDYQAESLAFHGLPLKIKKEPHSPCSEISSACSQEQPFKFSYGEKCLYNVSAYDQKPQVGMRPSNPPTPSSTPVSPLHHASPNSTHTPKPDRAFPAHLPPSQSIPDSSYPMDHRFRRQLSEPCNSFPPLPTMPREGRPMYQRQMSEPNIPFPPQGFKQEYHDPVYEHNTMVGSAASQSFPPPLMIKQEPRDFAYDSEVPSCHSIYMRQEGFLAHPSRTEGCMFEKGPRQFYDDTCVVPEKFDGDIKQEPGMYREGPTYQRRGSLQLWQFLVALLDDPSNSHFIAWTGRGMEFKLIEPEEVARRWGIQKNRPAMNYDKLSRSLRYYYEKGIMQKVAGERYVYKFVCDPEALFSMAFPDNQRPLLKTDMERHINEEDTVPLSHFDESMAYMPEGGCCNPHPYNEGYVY
Method in brief: as §1

ERF = target: T6, ERF (Homo sapiens, UniProt P50548 1-548); conditions: protein: recombinant; tags: N-terminal GST; dsDNA, one strand shown
T6 sequence: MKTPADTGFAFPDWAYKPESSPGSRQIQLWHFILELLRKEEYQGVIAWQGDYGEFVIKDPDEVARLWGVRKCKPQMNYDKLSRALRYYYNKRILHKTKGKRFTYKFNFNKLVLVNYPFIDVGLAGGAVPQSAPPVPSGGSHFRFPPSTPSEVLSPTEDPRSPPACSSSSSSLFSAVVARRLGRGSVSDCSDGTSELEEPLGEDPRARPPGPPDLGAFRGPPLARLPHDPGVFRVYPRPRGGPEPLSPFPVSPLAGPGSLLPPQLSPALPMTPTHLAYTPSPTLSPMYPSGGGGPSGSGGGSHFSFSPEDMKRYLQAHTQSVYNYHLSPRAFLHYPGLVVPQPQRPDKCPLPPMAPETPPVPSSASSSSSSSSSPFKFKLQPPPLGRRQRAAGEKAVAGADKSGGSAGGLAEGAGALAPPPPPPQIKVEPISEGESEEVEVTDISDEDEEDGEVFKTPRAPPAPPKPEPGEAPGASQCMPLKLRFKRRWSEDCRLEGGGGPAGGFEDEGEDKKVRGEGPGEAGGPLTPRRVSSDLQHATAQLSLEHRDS
Method in brief: as §1

ETV3L = target: T7, ETV3L (Homo sapiens, UniProt Q6ZN32 1-361); conditions: protein: recombinant; tags: N-terminal GST; dsDNA, one strand shown
T7 sequence: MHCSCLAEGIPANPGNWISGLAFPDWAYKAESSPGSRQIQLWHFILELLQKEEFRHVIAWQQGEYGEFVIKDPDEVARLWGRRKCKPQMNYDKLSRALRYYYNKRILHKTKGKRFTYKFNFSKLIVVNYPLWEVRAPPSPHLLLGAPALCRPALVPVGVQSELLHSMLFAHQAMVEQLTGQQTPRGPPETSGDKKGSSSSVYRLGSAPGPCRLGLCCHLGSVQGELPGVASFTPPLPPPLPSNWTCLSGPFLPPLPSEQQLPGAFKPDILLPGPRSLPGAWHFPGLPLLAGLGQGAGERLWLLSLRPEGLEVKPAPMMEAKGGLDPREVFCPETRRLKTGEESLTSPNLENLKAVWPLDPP
Method in brief: as §1

ETS2 = target: T8, ETS2 (Homo sapiens, UniProt P15036 1-469); conditions: protein: recombinant; tags: N-terminal GST; dsDNA, one strand shown
T8 sequence: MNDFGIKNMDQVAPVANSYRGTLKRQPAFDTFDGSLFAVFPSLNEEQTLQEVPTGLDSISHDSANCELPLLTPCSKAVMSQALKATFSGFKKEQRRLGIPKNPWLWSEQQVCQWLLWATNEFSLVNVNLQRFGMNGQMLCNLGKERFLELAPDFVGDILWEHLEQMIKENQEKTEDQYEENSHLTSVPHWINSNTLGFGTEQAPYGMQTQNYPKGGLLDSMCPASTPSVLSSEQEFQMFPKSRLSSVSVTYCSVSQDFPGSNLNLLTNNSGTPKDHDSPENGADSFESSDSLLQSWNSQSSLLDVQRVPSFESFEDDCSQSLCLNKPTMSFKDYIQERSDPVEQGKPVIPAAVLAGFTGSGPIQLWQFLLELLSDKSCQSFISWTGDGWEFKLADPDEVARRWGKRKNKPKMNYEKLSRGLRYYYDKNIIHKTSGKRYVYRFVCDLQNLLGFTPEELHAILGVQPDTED
Method in brief: as §1

SPDEF = target: T9, SPDEF (Homo sapiens, UniProt O95238 1-335); conditions: protein: recombinant; tags: N-terminal GST; dsDNA, one strand shown
T9 sequence: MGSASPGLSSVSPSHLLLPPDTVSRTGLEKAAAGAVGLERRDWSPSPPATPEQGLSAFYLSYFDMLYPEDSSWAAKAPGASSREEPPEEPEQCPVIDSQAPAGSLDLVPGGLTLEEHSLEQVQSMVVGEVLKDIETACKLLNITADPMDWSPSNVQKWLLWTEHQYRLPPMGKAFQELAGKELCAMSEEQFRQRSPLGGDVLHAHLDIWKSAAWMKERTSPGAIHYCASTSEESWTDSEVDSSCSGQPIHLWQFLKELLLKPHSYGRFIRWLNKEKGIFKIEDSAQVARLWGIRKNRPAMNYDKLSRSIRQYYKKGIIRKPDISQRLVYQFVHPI
Method in brief: as §1

ETV7 = target: T10, ETV7 (Homo sapiens, UniProt Q9Y603 1-341); conditions: protein: recombinant; tags: N-terminal GST; dsDNA, one strand shown
T10 sequence: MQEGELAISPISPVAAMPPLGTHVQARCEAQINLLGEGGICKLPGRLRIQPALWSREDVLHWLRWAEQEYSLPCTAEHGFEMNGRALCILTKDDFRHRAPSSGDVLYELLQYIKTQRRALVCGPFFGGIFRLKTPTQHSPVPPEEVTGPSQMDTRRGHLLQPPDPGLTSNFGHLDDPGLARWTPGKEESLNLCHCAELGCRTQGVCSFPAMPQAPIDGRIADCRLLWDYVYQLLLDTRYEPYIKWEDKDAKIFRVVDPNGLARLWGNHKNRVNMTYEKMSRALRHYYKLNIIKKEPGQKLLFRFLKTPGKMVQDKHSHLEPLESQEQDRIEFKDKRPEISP
Method in brief: as §1

ELF5 = target: T11, ELF5 (Homo sapiens, UniProt Q9UKW6-2 1-255); conditions: protein: recombinant; tags: N-terminal GST; dsDNA, one strand shown
T11 sequence: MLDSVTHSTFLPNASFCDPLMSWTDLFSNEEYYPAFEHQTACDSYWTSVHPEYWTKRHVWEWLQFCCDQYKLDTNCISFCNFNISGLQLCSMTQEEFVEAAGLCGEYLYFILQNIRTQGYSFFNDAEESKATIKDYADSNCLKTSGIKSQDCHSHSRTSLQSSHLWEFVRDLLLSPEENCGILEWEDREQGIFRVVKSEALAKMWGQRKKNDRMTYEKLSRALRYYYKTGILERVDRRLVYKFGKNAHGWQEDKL
Method in brief: as §1

ETV3 = target: T12, ETV3 (Homo sapiens, UniProt P41162-2 1-143); conditions: protein: recombinant; tags: N-terminal GST; dsDNA, one strand shown
T12 sequence: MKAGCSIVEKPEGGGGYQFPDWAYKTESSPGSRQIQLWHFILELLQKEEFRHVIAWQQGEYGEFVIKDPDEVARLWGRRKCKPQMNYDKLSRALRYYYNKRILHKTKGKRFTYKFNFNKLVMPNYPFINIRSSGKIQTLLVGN
Method in brief: as §1

ETV6 = ETV6 (Homo sapiens, UniProt P41212 1-452); conditions: protein: recombinant; tags: N-terminal GST; dsDNA, one strand shown
ETV6, sequence (P41212 whole entry): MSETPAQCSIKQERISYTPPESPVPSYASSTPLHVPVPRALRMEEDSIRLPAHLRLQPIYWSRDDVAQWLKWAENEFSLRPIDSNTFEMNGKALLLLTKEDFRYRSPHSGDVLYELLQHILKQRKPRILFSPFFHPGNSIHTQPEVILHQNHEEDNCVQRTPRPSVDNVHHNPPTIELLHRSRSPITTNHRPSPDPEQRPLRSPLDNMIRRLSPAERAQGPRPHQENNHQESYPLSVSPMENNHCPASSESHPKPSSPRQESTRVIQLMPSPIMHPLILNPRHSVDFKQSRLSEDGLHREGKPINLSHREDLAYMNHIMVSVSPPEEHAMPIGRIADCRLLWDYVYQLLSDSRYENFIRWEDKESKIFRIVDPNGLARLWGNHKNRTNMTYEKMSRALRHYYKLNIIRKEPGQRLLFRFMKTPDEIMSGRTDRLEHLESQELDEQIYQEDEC
Method in brief: as §1

Question: How did the binding signal (FEV) turn out when GTTGCT was run?
Answer: 1.18 fold enrichment (6-mer frequency, TF over GST control)

Question: And the binding signal (ETV5)?
Answer: 1.28 fold enrichment (6-mer frequency, TF over GST control)

Question: What about the binding signal (HSF1) of the same sequence?
Answer: 1.09 fold enrichment (6-mer frequency, TF over GST control)

Question: And the binding signal (SPIC)?
Answer: 1.28 fold enrichment (6-mer frequency, TF over GST control)

Question: What about the binding signal (ELF4) of the same sequence?
Answer: 1.27 fold enrichment (6-mer frequency, TF over GST control)

Question: What about the binding signal (ELK4) of the same sequence?
Answer: 1.33 fold enrichment (6-mer frequency, TF over GST control)

Question: And the binding signal (ETV2)?
Answer: 1.26 fold enrichment (6-mer frequency, TF over GST control)

Question: And the binding signal (ELF3)?
Answer: 1.16 fold enrichment (6-mer frequency, TF over GST control)

Question: And the binding signal (CRX)?
Answer: 1.06 fold enrichment (6-mer frequency, TF over GST control)

Question: And the binding signal (ETV1)?
Answer: 1.38 fold enrichment (6-mer frequency, TF over GST control)

Question: What about the binding signal (ERF) of the same sequence?
Answer: 1.27 fold enrichment (6-mer frequency, TF over GST control)

Question: What about the binding signal (ETV3L) of the same sequence?
Answer: 1.26 fold enrichment (6-mer frequency, TF over GST control)

Question: What about the binding signal (ETS2) of the same sequence?
Answer: 1.22 fold enrichment (6-mer frequency, TF over GST control)

Question: What about the binding signal (SPDEF) of the same sequence?
Answer: 1.27 fold enrichment (6-mer frequency, TF over GST control)

Question: And the binding signal (ETV7)?
Answer: 1.38 fold enrichment (6-mer frequency, TF over GST control)

Question: And the binding signal (ELF5)?
Answer: 1.27 fold enrichment (6-mer frequency, TF over GST control)

Question: And the binding signal (ETV3)?
Answer: 1.51 fold enrichment (6-mer frequency, TF over GST control)

Question: What about the binding signal (ETV6) of the same sequence?
Answer: 1.29 fold enrichment (6-mer frequency, TF over GST control)
